Test results as given in PubChem BioAssay (NCATS).
This is one part of the list. Results filed as inconclusive are left out. Active and inactive are the calls of the source. Calls come from the whole dose curve.
Potency is the fitted concentration of half-maximal effect.

The compounds below were run against Polyprotein P1234 (Chikungunya virus (strain S27-African prototype)) (UniProt Q8JUX6) (assay: Selectivity profile for inhibitors of NSP2Pro chikungunya virus (CHIKV): Full length NSP2 enzyme counterscreen (CHIKV-NSP2) (AID 1964101; note: nearly all actives have a fitted effect of over 65% in size)). Conditions: Full-length CHIKV NSP2 protease enzymatic counterscreen; series mostly up to 50.7 µM.
Sequence of Polyprotein P1234 (Chikungunya virus (strain S27-African prototype)) (Q8JUX6 whole entry, looked up): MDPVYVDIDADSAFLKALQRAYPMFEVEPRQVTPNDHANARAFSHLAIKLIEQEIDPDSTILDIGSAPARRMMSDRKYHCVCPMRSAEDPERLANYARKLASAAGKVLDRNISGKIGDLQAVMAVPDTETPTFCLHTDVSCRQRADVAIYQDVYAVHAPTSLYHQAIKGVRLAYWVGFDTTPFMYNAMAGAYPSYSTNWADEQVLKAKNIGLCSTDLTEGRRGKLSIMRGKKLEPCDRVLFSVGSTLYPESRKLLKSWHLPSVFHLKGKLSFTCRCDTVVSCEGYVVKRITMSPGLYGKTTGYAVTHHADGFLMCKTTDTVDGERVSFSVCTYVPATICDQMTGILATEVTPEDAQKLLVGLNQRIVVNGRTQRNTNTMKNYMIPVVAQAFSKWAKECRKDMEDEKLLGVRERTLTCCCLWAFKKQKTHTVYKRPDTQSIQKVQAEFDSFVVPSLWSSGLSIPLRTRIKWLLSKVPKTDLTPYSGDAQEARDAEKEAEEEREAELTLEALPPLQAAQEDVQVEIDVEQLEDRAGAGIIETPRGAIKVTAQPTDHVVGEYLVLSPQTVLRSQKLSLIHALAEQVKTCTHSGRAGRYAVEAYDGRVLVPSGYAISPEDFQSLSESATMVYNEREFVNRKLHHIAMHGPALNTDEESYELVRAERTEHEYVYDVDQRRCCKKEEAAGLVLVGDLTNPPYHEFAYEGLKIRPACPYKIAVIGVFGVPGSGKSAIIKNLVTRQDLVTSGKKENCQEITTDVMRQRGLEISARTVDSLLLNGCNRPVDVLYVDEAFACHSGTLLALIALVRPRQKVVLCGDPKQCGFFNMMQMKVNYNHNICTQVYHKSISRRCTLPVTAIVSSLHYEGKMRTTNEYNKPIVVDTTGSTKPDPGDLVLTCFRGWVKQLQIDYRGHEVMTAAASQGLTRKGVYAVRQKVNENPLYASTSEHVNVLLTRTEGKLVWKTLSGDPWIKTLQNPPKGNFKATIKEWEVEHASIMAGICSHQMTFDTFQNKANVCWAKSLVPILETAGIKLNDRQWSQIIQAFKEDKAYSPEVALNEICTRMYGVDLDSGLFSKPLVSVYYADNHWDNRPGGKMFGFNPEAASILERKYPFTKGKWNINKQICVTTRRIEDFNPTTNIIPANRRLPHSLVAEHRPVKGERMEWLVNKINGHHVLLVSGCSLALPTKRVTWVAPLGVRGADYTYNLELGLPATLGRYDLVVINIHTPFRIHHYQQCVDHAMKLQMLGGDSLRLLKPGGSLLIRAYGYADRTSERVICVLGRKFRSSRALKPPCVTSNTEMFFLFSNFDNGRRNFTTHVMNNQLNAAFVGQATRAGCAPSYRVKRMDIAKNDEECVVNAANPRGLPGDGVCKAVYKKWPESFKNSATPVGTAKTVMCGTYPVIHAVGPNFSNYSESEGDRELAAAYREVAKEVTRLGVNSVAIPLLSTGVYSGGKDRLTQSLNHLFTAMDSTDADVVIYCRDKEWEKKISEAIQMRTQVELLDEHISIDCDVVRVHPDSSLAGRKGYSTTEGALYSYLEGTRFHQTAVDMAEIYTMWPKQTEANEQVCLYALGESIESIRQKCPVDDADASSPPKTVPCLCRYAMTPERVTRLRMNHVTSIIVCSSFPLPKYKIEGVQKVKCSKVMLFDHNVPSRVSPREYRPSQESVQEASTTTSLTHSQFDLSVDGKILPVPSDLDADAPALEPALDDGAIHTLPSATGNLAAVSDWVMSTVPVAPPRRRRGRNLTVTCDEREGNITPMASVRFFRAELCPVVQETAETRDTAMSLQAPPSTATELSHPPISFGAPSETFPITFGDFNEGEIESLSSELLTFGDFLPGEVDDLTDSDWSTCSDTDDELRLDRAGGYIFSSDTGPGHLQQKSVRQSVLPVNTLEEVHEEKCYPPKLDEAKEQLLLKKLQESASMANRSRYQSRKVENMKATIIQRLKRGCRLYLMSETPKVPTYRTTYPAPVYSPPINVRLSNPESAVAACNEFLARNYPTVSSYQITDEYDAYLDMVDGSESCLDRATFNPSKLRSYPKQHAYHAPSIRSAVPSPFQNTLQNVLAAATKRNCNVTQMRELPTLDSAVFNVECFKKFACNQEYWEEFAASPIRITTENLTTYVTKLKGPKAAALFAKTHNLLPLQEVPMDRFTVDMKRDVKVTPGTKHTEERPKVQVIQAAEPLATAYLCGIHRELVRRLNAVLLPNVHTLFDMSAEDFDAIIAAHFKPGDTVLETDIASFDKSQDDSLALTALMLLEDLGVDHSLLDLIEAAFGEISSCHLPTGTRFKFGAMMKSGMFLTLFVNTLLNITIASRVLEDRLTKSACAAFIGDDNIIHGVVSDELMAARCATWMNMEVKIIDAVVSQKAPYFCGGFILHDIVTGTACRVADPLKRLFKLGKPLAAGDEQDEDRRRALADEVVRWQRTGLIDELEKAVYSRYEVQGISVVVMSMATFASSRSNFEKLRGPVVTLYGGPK
Text: PI: Natalia J. Martinez Ph.D.
National Center for Advancing Translational Sciences (NCATS),
National Institute of Health (NIH), Rockville, Maryland
Chikungunya virus (CHIKV) is a mosquito-borne RNA virus that has emerged as one of the most important global arboviral threats in the last decade. Although the first CHIKV vaccine has recently been FDA approved for use in healthy adults at increased risk, to date, there are no available antiviral drugs for CHIKV infection. CHIKV nsP2 protease plays a crucial role in the processing of the viral polypeptide precursor to release enzymes required for viral replication, thus making it a promising drug target for antiviral discovery. Here, we established a high-throughput pipeline to identify small molecule inhibitors of nsP2 proteolytic activity. The pipeline is composed of a suite of 1,536-well in vitro assays to support quantitative high-throughput (qHTS) screening campaigns. Specifically, we developed a fluorescence resonance energy transfer (FRET)-based assay using a fluorogenic peptide substrate encompassing an endogenous cleavage site and purified recombinant protease domain (nsP2pro). Using this assay, we interrogated ~37,000 small molecules, including those in drug repurposing libraries as well as chemically diverse and medicinal chemistry-friendly compounds. Hits were selected for follow-up validation against full-length nsP2 and an additional peptide. FRET-based 1,536-well assays for papain, hepatitis C virus NS3-4A, and human furin proteases were implemented to characterize compound selectivity. […] Novel compounds were identified to be potential nsP2 inhibitors and molecular docking analyses were performed to explain the binding mode of selected hits. In vitro antiviral activity was evaluated for a subset of compounds using a high-throughput CHIKV infection assay. To our knowledge, the pipeline presented here is unprecedented for CHIKV antiviral discovery research.
PROTOCOL TABLE (as described by Inglese J, Shamu CE and Guy RK. 2007)
SEQUENCE No. (e.g., 1, 2, 3, etc.); […] (e.g., Cells, Incubation, Reagent, etc.); VALUE; DESCRIPTION.
1; Control / Compound; 20 nL; Echo 655 acoustic dispenser, Greiner 1536-well solid bottom black plate.
2; Enzyme; 4 uL; BioRAPTR FRD liquid dispenser (Beckman Coulter).
3; Incubation; 15 min; room temperature.
4; Reagent; 4 uL; 2.5 uM Peptide 2 substrate.
5; Incubation; 1 hr; room temperature.
6; Detection; Fluorescence; WiewLux microplate reader (PerkinElmer), 525 nm excitation, 598/25 nm emission.
NOTES (numbers refer to sequence numbers above).
1. Briefly, 20 nL DMSO, positive control ZnAc (20nM final concentration), and test compounds were transferred into a 1,536-well solid bottom black plate (789176-F, Greiner One) via Echo 655 acoustic dispenser (Beckman Coulter). For primary screens, compounds were tested at 7 concentrations, 1:3 dilution points ranging from 25 uM to 34 nM. Follow-up confirmatory screens were carried out at 11 concentrations, 1:3 dilution points from 25 uM to 0.42 nM.
2. Four uL NSP2 full length enzyme mix (150 nM final concentration) in 10 mM Tris-HCl pH 8.0 with 0.01% Tween 20 assay buffer was dispensed into the plate using a BioRAPTR FRD liquid dispenser (Beckman Coulter).
3. The plate was incubated at room temperature (protected from light) for 15 min
4. Four microliter of peptide 2 substrate (2.5 uM final concentration) in assay buffer was added to the plate.
5. After 1 hour, plates were immediately read on a ViewLux high-throughput CCD imager (Exposure = 10 sec, Gain = High, Speed = Slow, Binning = 2X). The above assay was also incorporated in the NCATS HTS facility41, which allowed for robotic liquid and compound dispensing, microplate handling, and fluorescence reading.
Inglese J, Shamu CE and Guy RK, Reporting data from high throughput screening of small molecule libraries, Nature Chemical Biology, 2007, 3(8): 438-441. doi.org/10.1038/nchembio0807-438.
COC([CH2][Hg])CNC(=O)c1ccccc1OCC(=O)O (centres undefined) was tested, and the Potency was 18.3 µM (active). With Oc1ccc(OC2CCCCO2)cc1 (centres undefined) the Potency was “inactive”. CCOc1ccc(N(Cc2ccccc2)C(=O)c2nc(S(C)(=O)=O)ncc2Cl)cc1 was tested, and the Potency was 14.6 µM (active). For C=CC(=O)c1ccc2ccccc2c1, the Potency was 11.6 µM (active). For C[C@@H]1C[C@@H](O)[C@@]23CO[C@]2(CO)C[C@@H](O)CC3[C@@]12CC(c1ccoc1)OC2=O (some centres undefined), the Potency was “inactive”. In the case of Cn1nnnc1Sc1ncnc2n[nH]c(-c3cccc(S(C)(=O)=O)c3)c12, the Potency was 15.8 µM (active). With CO[C@]1(NC(=O)CSC(F)F)C(=O)N2C(C(=O)O)=C(CSc3nnnn3CCO)CO[C@H]21 the Potency was “inactive”. For CCC(C)C(=O)OC1C(C)C2(O)C(C=C(CO)CC3(O)C(=O)C(C)=CC32)C2C(C)(C)C12OC(=O)C(C)C (centres undefined), the Potency was “inactive”. For N#CSc1cc(SC#N)c(N)nc1N, the Potency was 1.03 µM (active).
